Assay outcomes from PubChem BioAssay.
PPARg SRC-3 ag – agonists of human PPARgamma SRC-3 coactivator recruitment; biochemical PPARgamma/SRC-3 coactivator recruitment assay; P37231; hit rate 0.26% among 200,000; activation, % at 8 µM; in the data active = activation above about 23%;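 also: 0% = DMSO and 100% = reference agonist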
Target sequence (P37231 whole entry, looked up): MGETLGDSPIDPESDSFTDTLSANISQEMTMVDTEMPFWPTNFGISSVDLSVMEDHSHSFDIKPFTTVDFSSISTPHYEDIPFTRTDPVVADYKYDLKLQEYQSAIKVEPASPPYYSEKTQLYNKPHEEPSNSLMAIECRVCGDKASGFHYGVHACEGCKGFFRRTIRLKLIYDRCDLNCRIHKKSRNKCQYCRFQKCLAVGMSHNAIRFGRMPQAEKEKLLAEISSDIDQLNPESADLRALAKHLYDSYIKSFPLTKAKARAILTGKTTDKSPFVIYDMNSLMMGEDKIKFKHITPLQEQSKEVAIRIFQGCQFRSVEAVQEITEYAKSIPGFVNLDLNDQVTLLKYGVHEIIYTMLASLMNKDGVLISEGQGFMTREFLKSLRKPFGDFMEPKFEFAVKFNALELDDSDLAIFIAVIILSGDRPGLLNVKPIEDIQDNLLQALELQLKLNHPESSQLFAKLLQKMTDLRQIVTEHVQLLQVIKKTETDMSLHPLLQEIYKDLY
SRC1 TRFRET art – counter-screen for PPARgamma SRC-1 recruitment agonists: TR-FRET artefact; hit rate 0.34% among 99,000; AID 1051; TR-FRET ratio at 8 µM; TR-FRET detection artefact counter-screen, emission ratio; hits give high values; in the data active = TR-FRET ratio above about 2300
SRC3 TRFRET art – flags TR-FRET format artefacts in PPARgamma SRC-3 recruitment agonist screen; TR-FRET artefact counter-screen, PPARgamma/SRC-3 format; hits give high values; TR-FRET ratio at 8 µM; hit rate 0.39% among 99,000
PPARg SRC-1 ag – promotes SRC-1 coactivator recruitment by human PPARgamma; P37231; PPARgamma-SRC-1 coactivator recruitment biochemical assay; activation, % at 8 µM; hit rate 0.41% among 200,000; in the data active = activation above about 19%;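 also: 0% = DMSO and 100% = reference agonist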
SRC2 TRFRET art – TR-FRET artefact, counter-screen to PPARgamma/SRC-2 agonist assay. hits give high values. hit rate 0.4% among 200,000. AID 1049. TR-FRET ratio at 8 µM
PPARg SRC-2 ag – PPARgamma-driven SRC-2 recruitment agonism | P37231 | PPARgamma LBD-SRC-2 recruitment, biochemical | activation, % at 8 µM | hit rate 0.34% among 200,000 | AID 1032; in the data active = activation above about 22%;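 also: 0% = vehicle and 100% = reference agonist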
* hit, by the source's call; / = no result shown. An excerpt weighted towards active compounds, which were near 0.9% of everything screened. Rule as the data show it, unless noted: active = TR-FRET ratio above about 2000; inactive = the rest.

SMILES	PPARg SRC-3 ag	SRC1 TRFRET art	SRC3 TRFRET art	PPARg SRC-1 ag	SRC2 TRFRET art	PPARg SRC-2 ag
CCOc1ccc(/C=N/O)cc1	2.2	/	/	-3.0	1443	-3.4
CCCCCCC1CCC(C(=O)Nn2c(C)nc3ccccc3c2=O)CC1 (stereo not given)	-4.2	/	/	4.6	1723	22.2*
Cn1cc(Cl)c(-c2n[nH]c(=S)n2-c2ccc(F)cc2)n1	9.7	2344*	1845	17.3	1896	21.0
Cn1c(=O)c2c(ncn2CCNC2=NCCCCC2)n(C)c1=O	-1.2	1841	1640	-1.1	1522	37.7*
Cc1cc(/C=C2/NC(=O)N(Cc3ccccc3F)C2=O)c(C)n1C	7.6	1719	1554	0.8	1764	22.6*
C/C(=N\N=C1\NC(=O)CC(C(=O)O)S1)c1ccc(F)cc1 (stereo not given)	2.5	2658*	1450	15.9	1531	-5.9
CN(C)c1ncc(C2=C(Cl)C(=O)C(N3CCCC3)=C(Cl)C2=O)s1	-7.2	/	/	25.6*	1624	9.2
COc1ccc(C(=O)NCC(=O)N=Nc2c(O)n(Cc3ccccc3)c3ccccc23)cc1OC	6.0	2056	1814	1.3	2099*	34.4*
CC(=O)Nc1ccc(-c2nnc(SCC(=O)c3ccc4c(c3)Cc3ccccc3-4)n2C)cc1	24.1	/	/	13.4	2129*	16.8
O=C(Nc1nc(-c2ccco2)c(-c2ccco2)s1)C1CCC1	11.8	2403*	1995	10.9	1761	9.2
COc1ccc(CCn2c(-c3ccc(Cl)cc3)n[nH]c2=S)cc1OC	8.0	1922	1596	3.6	1399	5.2
Cc1ccc(Cl)cc1NC(=S)N(CCCN1CCN(C)CC1)Cc1ccco1	1.7	1731	1550	-5.0	1500	2.9
CC1(c2ccc(Cl)cc2)NC(=O)CS1 (stereo not given)	4.4	1994	1669	0.4	1646	3.5
CCCn1cc(SCC(=O)Nc2ccc3c(c2)OCO3)c2ccccc21	15.1	/	/	5.4	1751	10.9
Cc1ccc2cc(C#N)c(SCC(=O)NNC(=O)Cc3ccccc3)nc2c1	4.4	1663	1337	-3.0	1250	3.7
O=C(c1ccccc1)N1CCSC1=S	-4.3	/	/	-2.7	1438	-2.8
Cc1cc(C(=O)N/N=C/c2ccc(O)c([N+](=O)[O-])c2)n[nH]1	8.5	2220	1716	4.0	1578	9.1
CC(C)N(C(=O)CSc1nn2c(=O)c(C(C)(C)C)nnc2s1)c1ccccc1	0.2	/	/	-0.5	1419	-6.5
CCCCNC(=O)CSc1nc2ccccc2c(=O)n1Cc1ccc2c(c1)OCO2	18.2	/	/	2.6	5232*	190.0*
O=C(CC1C(=O)NCCN1CC1CCCCC1)NCc1cccc(F)c1F (stereo not given)	1.3	1826	1669	5.6	1595	5.8
CC(C)Cc1c2c([nH]c(=S)c1C#N)CCCC2	3.7	1994	1737	10.7	1622	4.4
Cc1nc2ccccc2c(=O)n1NC(=O)c1ccco1	7.2	/	/	-1.5	2082*	12.0
CC1CCC(N(CCCN)Cc2ccco2)CC1C (stereo not given)	4.6	1666	1739	5.1	1614	1.7
Fc1ccc(-c2n[nH]c(=S)n2-c2ccc3c(c2)OCCO3)cc1	19.9	2494*	2239*	18.8	1992*	18.8
C=CCC1Cc2c(Br)cccc2C(CC=C)N1 (stereo not given)	1.8	2057	1570	2.6	2035*	5.4
C=CCn1c(-c2csc(-c3ccc(Cl)cc3)n2)n[nH]c1=S	12.6	/	/	7.1	1851	10.2
O=C(O)c1cccc(N/N=C/C2=C(Cl)c3cc(Cl)ccc3SC2)c1	-4.3	1741	1561	-0.3	1695	8.1
COc1ccc(CCCc2n[nH]c(=S)o2)cc1	-1.4	1887	1430	6.9	2009*	-1.6
Cc1ccccc1N=Cc1cc2c(cc1O)OC(N)=C(C#N)C2c1ccccc1 (stereo not given)	2.6	2419*	1831	13.5	1668	9.3
CCOC(=O)c1cc(-c2ccc3c(c2)OCO3)nc2onc(C)c12	-4.2	/	/	2.5	1971*	10.4
